Values joined by “and” are separate entries in the source; they are usually repeats but may differ in a detail not shown here. Equal entries are not always repeated. Records with an inconclusive call do not appear. Entries that show only a call come without a potency. Active and inactive are the calls of the source. The call rests on the fitted dose curve; in most records, active means well fitted curve in the direction sought with a large enough effect; inconclusive means small, poorly fitted or top-dose-only effect, or another doubt; inactive means no such curve, though single readings can be large; an effect the other way counts as inactive or inconclusive.

For the first assay, the target named is Papain (Carica papaya) (UniProt P00784). Description: Primary qHTS assay for inhibitors of the protease papain (AID 1645873).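 Further: papain turnover of Z-FR-AMC read as the AMC fluorescence gain over 10 min.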 The settings on record: papain Z-FR-AMC cleavage, AMC fluorescence; series mostly up to 49.8 µM. In general terms: In qHTS, concentration-response curves come from the screen itself.
Papain (Carica papaya), sequence (P00784 whole entry, looked up): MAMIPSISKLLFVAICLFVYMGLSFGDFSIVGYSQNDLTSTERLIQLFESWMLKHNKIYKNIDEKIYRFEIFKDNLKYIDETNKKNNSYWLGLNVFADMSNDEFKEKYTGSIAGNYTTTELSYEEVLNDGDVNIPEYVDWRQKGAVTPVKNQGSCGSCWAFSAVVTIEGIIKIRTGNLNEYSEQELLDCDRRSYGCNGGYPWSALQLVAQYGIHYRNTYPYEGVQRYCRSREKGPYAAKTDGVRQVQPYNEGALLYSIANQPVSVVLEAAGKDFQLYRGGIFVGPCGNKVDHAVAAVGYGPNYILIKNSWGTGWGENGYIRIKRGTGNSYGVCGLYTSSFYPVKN
Turning to `O=c1[nH]c2ccccc2n1CCCN1CCC(n2c(=O)[nH]c3cc(Cl)ccc32)CC1`, the Potency result was “inactive”.
As to `COC[C@H]1OC(=O)c2coc3c2[C@@]1(C)C1=C(C3=O)C2CCC(=O)[C@@]2(C)C[C@H]1OC(C)=O` (stereo partly drawn), the Potency entry is “inactive”.
The same measure, in the same setting: under `Nc1ccncc1` stands “inactive”; under `CC(O)(CS(=O)(=O)c1ccc(F)cc1)C(=O)Nc1ccc(C#N)c(C(F)(F)F)c1` (stereo not drawn), “inactive”.

System in the next assay: not listed separately
Put plainly: Primary qHTS for inhibitors of nuclear receptor binding SET domain protein 2 (NSD2) in an isogenic RCH-ACV NSD2 p.E1099K mutant (9B) (AID 1645876). Further: nearly all actives have a fitted effect of over 70% in size. Further: potency means the concentration at half of the fitted maximal effect. The settings on record: RCH-ACV (leukaemia line) NSD2 E1099K (9B) viability, CellTiter-Glo, 72 h; series mostly up to 44.9 µM.
On to `C=C1C[C@@H]2[C@H](CC[C@]3(C)C(=O)CC[C@@H]23)[C@@]2(C)C=CC(=O)C=C12`, for which the Potency was 16.8 µM (active) and 26.3 µM (active).
The same measure, in the same setting: under `O=P1(NCCCl)OCCCN1CCCl` (stereo not drawn) stands “inactive”.
`Cc1cc(SCc2sc(-c3ccc(C(F)(F)F)c(F)c3)nc2C)ccc1OCC(=O)O`: the Potency result was “inactive”.
Same read-out and setting: with `COC[C@H]1OC(=O)c2coc3c2[C@@]1(C)C1=C(C3=O)C2CCC(=O)[C@@]2(C)C[C@H]1OC(C)=O` (stereo partly drawn) the figure was 1.84 µM (active) and 7.42 µM (active).
On the same count and under the same terms, with `O=C(O)P(=O)(O)O` the entry was “inactive”; with `Nc1ccncc1`, “inactive”; with `N[C@@H](Cc1ccc(N(CCCl)CCCl)cc1)C(=O)O`, 2.99 µM (active) and 2.63 µM (active).
On the same count and under the same terms, with `CN(C)CCN(C)CCc1ccc(Cl)c(Cl)c1` the entry was “inactive”.
Turning to `CCN(CC)C(=O)N[C@@H]1C=C2c3cccc4[nH]cc(c34)C[C@@H]2N(C)C1`, the Potency entry is “inactive”.

Values taken from PubChem BioAssay (NCATS).
